Data reported in the supplement of paper PMC7858590.
± gives the standard deviation of the averaged measurements.

Tested on: human monocyte-derived macrophages (polarized)
Test: cell shape (eccentricity) Z-score vs DMSO control; higher = more elongated, M2-like morphology
Settings: 5 µM; 24 h; macrophage state: M1-polarized (IFNg + TNFa), cytokines present during treatment
Description: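 Primary-screen hits were rescreened on polarized hMDMs with the differentiating cytokines (IL-4 + IL-13 or IFNg + TNFa) kept in the medium during treatment with compound at 5 uM for 24 h. The eccentricity Z-score vs DMSO wells is averaged over experiments.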

SMILES	cell shape (Z-score)
O=c1ncccn1[C@@H]1O[C@H](CO)[C@@H](O)[C@H]1O	-0.513
c1ccc(-c2[nH]ncc2-c2ccnc3ccccc23)nc1	2.26
CC(C)C[C@@H](C=O)NC(=O)[C@H](CC(C)C)NC(=O)[C@H](CC(C)C)NC(=O)OCc1ccccc1	4.21
COc1cc2ncnc(Nc3ccc(F)c(Cl)c3)c2cc1OCCCN1CCOCC1	-0.66
Oc1cccc(-c2nc(N3CCOCC3)c3oc4ncccc4c3n2)c1	-3.07
CC1(C)C(=O)C=CC2(C)C1C=CC1(C)C2CCC2(C)C(c3ccoc3)OC(=O)C3OC312 (stereo not given)	-1.04
C/C=C/c1ccc2c(c1)O[C@@H](CN(C)C(=O)c1ccccc1)[C@@H](C)CN([C@@H](C)CO)S2(=O)=O	-5.32
CC(C)CNc1ccnc(NCc2csc(-c3ccccc3)n2)n1	-11.9
CC1=CC(=O)CC2C1(C)CCC(C)C2(C)CC/C(C)=C\C(=O)O (stereo not given)	-1.21
CCC1(C)CC(=O)NC1=O (stereo not given)	-7.19
O=C(/C=C/c1ccccc1)c1ccc(O)cc1	8.35
COc1cccc(NC(=O)/C=C/c2ccc(Cl)cc2)c1	4.58
Nc1nc2ccc(OC(F)(F)F)cc2s1	-5.46
CC[C@]12CCCN3CCc4c(n(c5ccccc45)[C@@](O)(C(=O)OC)C1)[C@@H]32	-5.43
CC(NCCC(c1ccccc1)c1ccccc1)c1ccccc1 (stereo not given)	-8.8
CC(C)(C)c1cc(C(=O)/C=C/c2ccc(C(=O)O)cc2)cc(C(C)(C)C)c1	-7.58
O=S(=O)(c1cccc2cnccc12)N1CCCNCC1	-0.217
Cc1c(C(=O)Nc2ccc(N3C[C@@H](C)O[C@@H](C)C3)nc2)cccc1-c1ccc(OC(F)(F)F)cc1	8.76
CCCCCc1c2c(cc(O)c1C(=O)O)OC(=O)c1c(cc(OC)cc1C(=O)CCCC)O2	2.35
CC1=C(/C=C/C(C)=C/C=C/C(C)=C/C(=O)O)C(C)(C)CCC1	7.03
C=C[C@@]1(C)CC(=O)[C@]2(O)[C@@]3(C)[C@@H](O)CCC(C)(C)[C@@H]3[C@H](O)[C@H](OC(C)=O)[C@@]2(C)O1	-1.28

Same assay, conditions: 5 µM; 24 h; macrophage state: M2-polarized (IL-4 + IL-13), cytokines present during treatment

SMILES	cell shape (Z-score)
O=C(Nc1ccc([N+](=O)[O-])cc1Cl)c1cc(Cl)ccc1O	-8.05
COc1ccc(/C=C/C(=O)c2ccc(O)cc2O)cc1	-3.18
CC(Nc1nc(N2CCCC2)nc2ccccc12)c1ccccc1 (stereo not given)	-11.8
CC1=CC[C@@]2(C)CC[C@@](O)(C(C)C)[C@@H]2[C@@H](O)C1	-2.34 ± 1.2
C#CC1(OCC(O)CN2CCN(c3cccc(C(F)(F)F)c3)CC2)CCCCC1 (stereo not given)	3.74
CC(=O)OCC(=O)[C@@]1(O)[C@H](OC(C)=O)C[C@H]2[C@@H]3CCC4=CC(=O)C=C[C@]4(C)[C@@]3(F)[C@@H](O)C[C@@]21C	-9.46
CCCCC[C@H](O)/C=C/[C@H]1[C@H](O)CC(=O)[C@@H]1CCCCCCC(=O)O	-28.2
Nc1ccccc1NC(=O)c1ccc(CNC(=O)OCc2cccnc2)cc1	-0.828
O=C1c2ccc(Nc3ccc(F)cc3F)cc2CCc2ccc(OC[C@H](O)CO)cc21	2.03
NC(N)=Nc1nc(CSCC/C(N)=N/S(N)(=O)=O)cs1	0.285
Cc1cc2cc3c(C)cc(=O)oc3c(C)c2o1	1.88
COC(=O)Nc1nc2cc(Sc3ccccc3)ccc2[nH]1	-6.87
CN1[C@@H](CC(=O)c2ccccc2)CCC[C@H]1C[C@H](O)c1ccccc1	4.11
CC(C)c1ccc(Cn2ccc3c4c(N)nc(NC5CC5)nc4ccc32)cc1	-11
